This is a sample that favours compounds with a hit; in the whole collection about 2.8% have one here.
KKLEB cytotox – CF airway cell cytotoxicity counter-screen; KKLEB CF airway cells viability, ATPlite luminescence, overnight; active compounds read low; cells stimulated with P. aeruginosa culture filtrate; activity change (cytotoxicity), % at 5 µM; hit rate 0.36% among 360,000; AID 602141;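 active = corrected activity change at or below -50% at 5 µM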
HIF-2a inh – blocks HIF-2a reporter activity; 786-0 RCC cells HIF-2a reporter, luciferase luminescence, overnight; inhibition, % at 18.8 µM; hit rate 0.72% among 360,000; AID 624352;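 active = inhibition of the luminescence signal of 40% or more relative to plate controls, in a single-dose primary screen at 18.75 µM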
MITF TRPM1 inh – inhibitors of MITF-driven TRPM1 promoter in melanoma cells; SK-MEL-5 TRPM1 promoter luciferase, 24 h; inhibition, % at 12.5 µM; hit rate 0.83% among 330,000;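 active = mean inhibition across replicates of 60% or more, whatever share of single replicates reaches that level; inconclusive = some that reach 60%, reason not given; inactive = mean inhibition across replicates below 60%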
Shn3 inh set2 – inhibitors of Schnurri-3 3'UTR reporter in osteoblasts; Clone20 osteoblast Shn3 3'UTR firefly luciferase, 24 h; hit rate 0.52% among 360,000; inhibition, % at 12.5 µM; AID 588674;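 active = mean inhibition of at least 75% with every replicate also reaching 75%; inconclusive = mean inhibition at least 75% but some replicate below; inactive = mean inhibition below 75%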;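 note: 0% = median of neutral control wells and 100% = pilot-screen positive control compound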
CF NFkB block – inhibitors of cystic fibrosis induced NF-kB | hit rate 0.86% among 360,000 | inhibition, % at 5 µM | KKLEB NF-kB-GFP reporter, PAF-induced, GFP fluorescence overnight;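 active = at least 50% inhibition at 5 µM, scaled per plate between neutral and stimulator controls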;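 note: PAF is a Pseudomonas aeruginosa culture filtrate used as stimulus; plate controls were PAF-stimulated DMSO wells for no effect and unstimulated DMSO wells for full effect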
Peg3 prom inh – Peg3 promoter activity inhibition. inhibition, % at 20 µM. HeLa PEG-Prom luciferase reporter, luminescence, overnight. hit rate 1.7% among 360,000;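 active = inhibition of at least 50% at 20 µM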
Mdm2-MdmX confirm – Mdm2/MdmX (human) interaction inhibition, confirmed. hit rate 99% among 740. inhibition, % at 8 µM. SaOS-2 split-luciferase Mdm2/MdmX complementation, luminescence. shares compounds with HIF-2a inh. AID 504601;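 active = mean inhibition of the luminescence signal across two replicates at or above 26 percent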
HIF-2a conf – confirmation of HIF-2a inhibitors | inhibition, % at 18.8 µM | AID 651580 | shares compounds with HIF-2a inh | hit rate 56% among 1,800 | 786-0 RCC cells, HIF-2a luciferase reporter luminescence, overnight;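 active = mean inhibition across four replicates of at least 40 percent at the single tested concentration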
HIF-1a counter – counter-screen for HIF-2a inhibitors: HIF-1a inhibition in MiaPaCa-2 cells. MiaPaCa-2 HIF-1a luciferase reporter, desferoxamine, overnight. AID 651589. inhibition, % at 18.8 µM. shares compounds with HIF-2a inh. hit rate 72% among 1,800;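 active = mean inhibition of the reporter signal across four replicates at the single tested dose of 50% or more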
* hit, by the source's call; ? = inconclusive; · = no result shown.

SMILES | KKLEB cytotox | HIF-2a inh | MITF TRPM1 inh | Shn3 inh set2 | CF NFkB block | Peg3 prom inh | HIF-2a conf | HIF-1a counter | others
COc1ccc(N(CC(=O)NCc2cccnc2)S(=O)(=O)c2ccccc2)c(OC)c1 | 5 | 5 | 7 | -10 | -18 | 0 | · | ·
Nc1c(Cl)c(Cl)nc(C(=O)OCC(=O)N2CCCC2=O)c1Cl | 4 | 10 | 7 | -2 | 19 | 8 | · | ·
CC1C=CC(C)C(C(=O)c2ccccc2)C1C(=O)c1ccccc1 (stereo not drawn) | -3 | 14 | · | 11 | -5 | 15 | · | ·
CC(C)CC(=O)/C(=C\c1ccc(Cl)cc1Cl)n1cncn1 | -81* | 94* | 86* | 14 | 86* | 105* | 94* | 107*
N#C/C(=C(/O)CSc1ncn[nH]1)c1nc2ccccc2[nH]1 | -1 | 1 | -5 | -3 | -21 | 2 | · | ·
CC(C)CCN(C(=O)c1csnn1)C(C(=O)NC1CCCCC1)c1ccc(F)cc1 (stereo not drawn) | -7 | 8 | -13 | 4 | 1 | -1 | · | ·
CN(C)c1nc(Cl)nc2c1nc(Cl)n2C1CCCCO1 (stereo not drawn) | -10 | -14 | 0 | 18 | 10 | 2 | · | ·
CCCCCCCCCc1nc2sc3c(c2c(=O)n1NC(=O)c1ccccc1[N+](=O)[O-])CC(C)(C)OC3 | -33 | -1 | 11 | 9 | 44 | 31 | · | ·
COc1ccc(C[C@H]2CN3C(=NC[C@@H]3Cc3ccc(O)cc3)N2CCNC(=O)c2ccc(C)c(Br)c2)cc1 | -17 | -4 | 24 | 31 | 21 | 45 | · | ·
Cc1ccc(C(=O)N/C(=C\c2ccc(-c3ccc(Br)cc3)o2)C(=O)NCCCN(C)C)cc1 | -19 | 33 | 107* | 6 | 15 | 109* | · | · | Mdm2-MdmX confirm=103*
COc1cccc(/C=N/Nc2cc(-n3nc(C)cc3-c3ccccc3)ncn2)c1O | -19 | 16 | 28 | 90* | 48 | 52* | · | · | Mdm2-MdmX confirm=91*
COc1cccc(/C=N/Nc2nc(Nc3ccccc3)nc(-n3nc(C)cc3C)n2)c1O | -12 | -94 | 29 | 60 | -20 | 32 | · | ·
CCOc1ccc(CN2CCC(C(=O)Nc3cccc(-c4ccn[nH]4)c3)CC2)cc1Cl | -2 | -75 | -3 | -19 | 6 | -90 | · | ·
COc1ccccc1CNC(=O)COC(=O)c1nccnc1N | 6 | 9 | 5 | -4 | 4 | 4 | · | ·
CC(=O)CC1OC(=O)C(Br)=C1NCc1ccccc1 (stereo not drawn) | -10 | 42* | -21 | 10 | 9 | 104* | 17 | 76*
COc1ccc(OC)c(NC(=O)COC(=O)C2CCCCC2)c1 | 5 | -2 | 5 | 5 | -3 | 0 | · | ·
Nc1ncnc2c(C3OC(CO)C(O)C3O)c[nH]c12 (stereo not drawn) | -53* | 50* | · | 93* | 83* | 96* | 37 | 106*
COc1cc2sc3ccc(C#CC4(O)CCCCC4)cc3c(=O)c2cc1OC | -36 | -130 | -34 | -53 | 4 | -20 | · | ·
CCn1ccnc1CN(C)Cc1c(C(=O)N2C[C@@H](C)O[C@@H](C)C2)nc2ccc(Cl)cn12 | 4 | 12 | 2 | 1 | -5 | 2 | · | ·
N#C/C(=C/c1cccc(O)c1)C(=O)NCc1ccc(Cl)cc1 | -9 | 77* | -5 | -5 | 19 | -11 | 30 | 46
Oc1cc(OCc2ccccc2)ccc1-c1[nH]ncc1-c1ccccc1 | 4 | 57* | 4 | 35 | -5 | 18 | -12 | 13
CCCCCc1ccc(OCCCC[n+]2ccccc2)c(CCCCC)c1 | -28 | 86* | 87* | 90* | 49 | 95* | 30 | 103*
Cn1c(=S)n(C)c2ccccc21 | -8 | 55* | 2 | -9 | 6 | 0 | -13 | -12
O=C(C#Cc1ccccc1)Nc1ccc(F)cc1 | 4 | -148 | -53 | -83 | -8 | -207 | · | ·
COc1ccc(-c2cc(C(=O)NCC(c3ccccc3)N(C)C)c3ccccc3n2)cc1OC (stereo not drawn) | -11 | -28 | 0 | 18 | 17 | 17 | · | ·
SMILES | KKLEB cytotox | HIF-2a inh | MITF TRPM1 inh | Shn3 inh set2 | CF NFkB block | Peg3 prom inh | HIF-2a conf | HIF-1a counter | others
O=C(CCl)N(c1ccc(Cl)cc1)c1c[nH]c2ccccc12 | -89* | 95* | 84* | 98* | 84* | 103* | 96* | 107* | Mdm2-MdmX confirm=103*
CC1(CO)COC(c2ccccc2)=N1 (stereo not drawn) | -5 | 13 | -4 | -11 | 8 | 10 | · | ·
Cc1ccc(F)c([C@H]2[C@H]3C=CC[C@@H](C)[C@@H]3C(=O)N2Cc2ccccc2)c1 | -13 | 42* | -28 | -36 | 47 | 30 | 31 | 21
Cn1cc(C(CC(=O)O)C(=O)O)c2ccccc21 (stereo not drawn) | -10 | 21 | 13 | -9 | 10 | 12 | · | ·
C=CCn1c(Sc2ncc([N+](=O)[O-])s2)n[nH]c1=O | 17 | 93* | 82* | 5 | 14 | 102* | · | · | Mdm2-MdmX confirm=103*
CC(C)(C)c1ccc(-c2cc(N)n[nH]2)cc1 | 2 | 87* | 95* | 33 | 3 | -76 | 95* | 74*
COc1ccc(C(=O)/C=C/C(=O)N(CC(=O)NC2CCCCC2)Cc2cccs2)c(O)c1 | -16 | 95* | 105* | 93* | 35 | 105* | 95* | 101*
CCN(CC)c1ccc2cc(-c3nc4ccccc4n3C)c(=O)oc2c1 | -21 | -261 | -8 | 13 | 27 | -169 | · | ·
Cc1nn(-c2ccccc2)c(Cl)c1CN(C(=O)CCl)c1cccc2ccccc12 | 1 | 62* | 25 | 50 | 32 | 95* | 73* | 106* | Mdm2-MdmX confirm=103*
COC(=O)CSc1nc(N)c(C#N)c(-c2ccc(O)cc2)c1C#N | -9 | 40* | -9 | · | 12 | 8 | 35 | 21
FC(F)(F)c1nnc2c(Sc3ccccn3)nc3ccccc3n12 | -10 | -45 | 46 | -42 | 47 | 24 | · | ·
Cc1cc(C(=O)CCl)c(C)n1CCc1ccc(Cl)cc1 | -30 | 48* | 78* | 41 | 30 | 98* | 49* | 105*
CC(=O)N(Cc1ccc(F)cc1)C1=C(NCCc2ccccc2)C(=O)c2ccccc2C1=O | -55* | 91* | 104* | 38 | 86* | 103* | · | · | Mdm2-MdmX confirm=101*
CCOC(=O)Cc1csc(NC(=S)NC(=O)c2ccc(F)cc2)n1 | -8 | 86* | 10 | -17 | -12 | 1 | 89* | 59*
COc1cc(CN2CCNC(=O)C2CC(=O)N2CCc3ccccc3C2)cc(OC)c1 (stereo not drawn) | 2 | 9 | -5 | -9 | 7 | 0 | · | ·
